# In PubChem BioAssay (NCATS):
# Records with an inconclusive call do not appear. Activity calls are given as the source filed them. The call rests on the fitted dose curve; in most records, active means well fitted inhibition curve with a large enough effect; inconclusive means small, poorly fitted or top-dose-only effect; inactive means flat fitted curve, though single readings scatter.
# Target: Calcium and integrin-binding protein 1 (Homo sapiens) (UniProt Q99828)
# Experiment: Primary qHTS for Identification of Calcium Integrin Binding Protein 1 (CIB1) Competitor (AID 1508620);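 further: GST tagged CIB1 binding a fluorescein labelled alphaIIb integrin peptide tracer; top concentration of the series differs between compounds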
# Conditions: CIB1-GST / FITC-alphaIIb peptide fluorescence polarization; series mostly up to 114 µM; activity change, negative = inhibition: at the top concentration
# Method in brief: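 Fluorescence polarization competition: CIB1-GST (1 uM final) preincubated with compound 15 min at room temperature, then FITC-labeled alphaIIb peptide (100 nM final) added for another 15 min. Polarization read at Ex 480/Em 540.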
# On the % scale 0 is the no-effect control and ±100 the full control effect.
# Chain of Calcium and integrin-binding protein 1 (Homo sapiens) (Q99828 whole entry, looked up): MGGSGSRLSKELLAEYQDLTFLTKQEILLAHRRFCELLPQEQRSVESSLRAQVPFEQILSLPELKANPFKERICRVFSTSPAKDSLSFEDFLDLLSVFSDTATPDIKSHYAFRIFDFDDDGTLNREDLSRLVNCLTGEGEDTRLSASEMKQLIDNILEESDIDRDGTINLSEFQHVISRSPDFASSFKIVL
row,SMILES,"activity change, negative = inhibition"
1,Cc1noc(C)c1-c1csc(N2CCC(C(N)=O)CC2)n1,3.82% (inactive)
2,O=S(=O)(Nc1nc(-c2ccccc2C(F)(F)F)nc2ccccc12)c1ccc(-c2cccnc2)cc1,1.38% (inactive)
3,O=C(Nc1cccc([S+](=O)([O-])Nc2ccccc2F)c1)c1ccccc1,1.8% (inactive)
4,Cc1cc(C)nc(NC(=S)N2CCN(c3ccc(C(F)(F)F)cc3[N+](=O)[O-])CC2)c1,-13% (inactive)
5,O=C1c2ccccc2C(=O)N1c1ccc2ccccc2n1,1.41% (inactive)
6,O=S(=O)(NN1CCOCC1)c1ccc(Br)cc1,-2.76% (inactive)
7,O=S(=O)(Nc1cccc2cccnc12)c1ccc(Br)s1,-13.8% (inactive)
8,COc1cc(-c2nc(Nc3ccc(F)c(F)c3)c3ccccc3n2)ccn1,8.98% (inactive)
9,Cc1cc(C)n2ncc(C(=O)NC(C)C)c2n1,-0.15% (inactive)
10,COc1ccc(-c2ccc3ncnc(NCc4nc(C)cs4)c3c2)cc1OC,-8.26% (inactive)
11,Cc1sc(NC(=O)Cc2ccc3c(c2)OCO3)nc1-c1ccc2c(c1)CCN2C(=O)c1ccccc1C(F)(F)F,8.96% (inactive)
12,O=C(OCC#CCSc1nnc(-c2ccccc2)o1)c1ccc(F)cc1,4.65% (inactive)
13,O=C(OCC#CCSc1nnc(-c2cccc3ccccc23)o1)c1cc2ccccc2o1,-3.02% (inactive)
14,Cc1noc(C)c1-c1ccc(Nc2nc(-c3ccncc3)nc3ccccc23)cc1F,14.7% (inactive)
15,COc1cccc(C)c1NC(=O)C(OC(=O)CNC(=O)c1ccccc1)c1ccccc1 (stereo not given),3.84% (inactive)
16,NC(=O)c1cccc(-c2noc(-c3ccccc3F)n2)c1,-0.173% (inactive)
17,COc1ccc(-c2c(NC(C)=O)sc3c2CCNC3)cc1,3.02% (inactive)
18,N#Cc1c(-c2ccco2)no[n+]1[O-],-3.75% (inactive)
19,COc1cccc(C2c3c(ncn(-c4ccc5c(c4)OCO5)c3=N)Oc3ccc4ccccc4c32)c1 (stereo not given),-0.936% (inactive)
20,N#Cc1ccc(-c2ccc(NC(=O)c3cccs3)cn2)cc1,2.08% (inactive)

row,SMILES,"activity change, negative = inhibition"
1,CCc1nn2c(=O)cc(-c3ccncc3)nc2s1,-5.44% (inactive)
2,Cc1cc(C)nc(NC(=S)N2CCN(c3cc(Cl)cc(C(F)(F)F)c3)CC2)c1,-12.4% (inactive)
3,O=C1Cc2cc(S(=O)(=O)N3CCN(c4ccc(O)cc4)CC3)ccc2N1,-20.4% (inactive)
4,COc1cc(Nc2nc(-c3ccncc3)nc3ccccc23)ccc1Cl,4.16% (inactive)
5,Cc1ccc(OCCn2c(CCNC(=O)Cc3ccc(F)cc3F)nc3ccccc32)cc1,17.2% (inactive)
6,COc1cccc(C(=O)NC2CCN(C#N)CC2)c1,0.127% (inactive)
7,O=[S+]([O-])(Nc1ccccc1)c1ccc(NCc2ccc(Cl)cc2O)cc1,1.97% (inactive)
8,Cc1cc2c(s1)c1cnn(Cc3cc(C(F)(F)F)ccc3F)c(=O)c1n2C,-0.885% (inactive)
9,Cc1csc(CNc2ncnc3ccc(-c4ccc5c(c4)OCO5)cc23)n1,-4.53% (inactive)
10,COc1ccc(NC(=O)Nc2ccc(-c3nc4ccccc4[nH]3)cc2)cc1OC,-17.5% (inactive)
11,CC(=O)Nc1sc2c(c1-c1csc3ccccc13)CCNC2,12.3% (inactive)
12,N#Cc1ccc(C[C@H](C(=O)O)N2C(=O)c3ccc(C(=O)O)cc3C2=O)cc1,-0.401% (inactive)
13,O=C1CCCC2=C1C(c1[nH]ncc1Cl)N=C(Nc1nc3cc(Br)ccc3o1)N2 (stereo not given),-12.4% (inactive)
14,Fc1ccc(-c2nc(-c3ccncc3)nc3ccccc23)cc1F,1.35% (inactive)
15,CNC(=O)c1cnn2c(C)cc(C)nc12,-1.46% (inactive)
16,O=C(Nc1nnc(-c2ccncc2)s1)Nc1ccc(Cl)c2ccccc12,5.71% (inactive)
17,O=S(=O)(Nc1cccc2ccccc12)c1ccc(NCc2ccc(Br)cc2O)cc1,2.24% (inactive)
18,CC(=O)Nc1cccc(S(=O)(=O)Nc2ccc(C)c(C)c2)c1,4.3% (inactive)
19,CCOC(=O)c1ccoc1-c1ccc2ncnc(NCCc3cnc[nH]3)c2c1,2.74% (inactive)
20,Cc1cc2c(s1)c1cnn(Cc3ccc(F)c(F)c3)c(=O)c1n2C,3.79% (inactive)
